The values below come from PubChem BioAssay.

Test [1] deals with NAD(+) hydrolase SARM1 (Homo sapiens) (UniProt Q6SZW1). Nature of the test: blocking NAD cleavage by SARM1 SAM-TIR – cell lysate, NAD-Glo luminescence (AID 1508614;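 active = compound whose remaining NAD level is above about 45 nM, limit read from the data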;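 note: higher remaining NAD means stronger inhibition of SARM1 NADase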). The note with it: SAM-TIR HEK293T lysate NADase, at 1 µM, stronger effect = higher value.
Test [2] addresses Mitogen-activated protein kinase 7 (Homo sapiens) (UniProt Q13164). Nature of the test: Gal4-ERK5 driven luciferase induction – cell-based, HTS, primary screen (AID 1508626).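 Note: luciferase driven by Gal4-ERK5 fusion binding five Gal4 sites before minimal TATA.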 The note with it: HeLa Gal4-ERK5 transactivation, 18 h, at 5 µM, stronger effect = higher value.
A short description of test [3]: blockers of polyQ-driven CASP3 activation – cell-based (AID 1583). Particulars: polyglutamine-induced caspase-3 activation, cell assay; stronger effect = higher value;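 tested at 10 µM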.
Test [4] can be described thus: yeast 75Q aggregation reduction – 75Q-TubU reporter (AID 1593). Particulars: Yeast 75Q polyglutamine aggregation reporter.
Test [5] can be described thus: restoration of touch response, mutant HTT neurons – whole organism, C. elegans mechanosensory neurons, N-terminal huntingtin (AID 1599). The note with it: C. elegans polyQ-huntingtin mechanosensory neurons, stronger effect = higher value.
Test [6] in a line: blockers of cytochrome c efflux from mitochondria – biochemical, purified mitochondria (AID 1603).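 Note: mouse liver mitochondria challenged with calcium chloride; signal normalized to the plate average as 100%.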 The note with it: stronger effect = lower value.
Test [7] is described as follows: polyglutamine aggregate formation blockers (AID 1604). The note with it: polyglutamine-induced protein aggregation inhibition assay; stronger effect = higher value; tested at 2.5 µM.
Test [8] in a line: glutamate transport activators, MN-1 cells, MN-1 cell line (AID 1612).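 Note: tested at 1 µM final; 0% = mean of DMSO vehicle wells on each plate; positive means more glutamate uptake than control and negative means less.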 The note with it: MN-1 motor neuron cells, stronger effect = higher value.
The nature of test [9]: GFP-Q80 aggregate reduction, neuronal-like cells, cell-based, NGF-treated PC12, GFPQ80 (AID 1614).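 Note: lower means fewer inclusions and 0 means no inclusions at all.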 Particulars: PC12 NGF-treated GFP-polyQ80 inclusion reduction.
The nature of test [10]: 75Q-TubH aggregate inhibition, S. cerevisiae, yeast (AID 1616). The note with it: S. cerevisiae 75Q-TubH polyglutamine aggregation suppression; stronger effect = higher value.
Test [11] in a line: viability loss in pontine glioma line – cell-based, JHH-DIPG-1, MIPE4.0, CellTiter-Glo, qHTS, dose response (AID 1347062; cut-off not given, nearly all actives have AC50 up to about 27 µM). The note with it: JHH-DIPG-1 viability, CellTiter-Glo ATP luminescence. A general note: In ATP-based viability assays light output follows the ATP content of the culture.
The nature of test [12]: galactose survival enhancers in mitochondrial complex I cybrids – cell-based, galactose medium, ATP luminescence, primary screen (AID 1645843;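 active = z-score of at least 1.8 in each of two replicates, scored against plate mean and spread of sample wells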;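 note: positive z means more ATP and so rescue of galactose-driven cybrid death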). The note with it: complex I mutant cybrid cells, 72 h, stronger effect = higher value.

SMILES strings stand for the structures. Results filed as inconclusive are left out. For part of these data: Entries with a potency or affinity are not part of this list. Activity calls are given as the source filed them.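 Rule for the calls, unless noted: active = luciferase signal above three times the same-plate solvent-only control wells; inactive = the rest.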

Mitogen-activated protein kinase 7 (Homo sapiens), sequence (Q13164 whole entry, looked up, the tested form may be a part): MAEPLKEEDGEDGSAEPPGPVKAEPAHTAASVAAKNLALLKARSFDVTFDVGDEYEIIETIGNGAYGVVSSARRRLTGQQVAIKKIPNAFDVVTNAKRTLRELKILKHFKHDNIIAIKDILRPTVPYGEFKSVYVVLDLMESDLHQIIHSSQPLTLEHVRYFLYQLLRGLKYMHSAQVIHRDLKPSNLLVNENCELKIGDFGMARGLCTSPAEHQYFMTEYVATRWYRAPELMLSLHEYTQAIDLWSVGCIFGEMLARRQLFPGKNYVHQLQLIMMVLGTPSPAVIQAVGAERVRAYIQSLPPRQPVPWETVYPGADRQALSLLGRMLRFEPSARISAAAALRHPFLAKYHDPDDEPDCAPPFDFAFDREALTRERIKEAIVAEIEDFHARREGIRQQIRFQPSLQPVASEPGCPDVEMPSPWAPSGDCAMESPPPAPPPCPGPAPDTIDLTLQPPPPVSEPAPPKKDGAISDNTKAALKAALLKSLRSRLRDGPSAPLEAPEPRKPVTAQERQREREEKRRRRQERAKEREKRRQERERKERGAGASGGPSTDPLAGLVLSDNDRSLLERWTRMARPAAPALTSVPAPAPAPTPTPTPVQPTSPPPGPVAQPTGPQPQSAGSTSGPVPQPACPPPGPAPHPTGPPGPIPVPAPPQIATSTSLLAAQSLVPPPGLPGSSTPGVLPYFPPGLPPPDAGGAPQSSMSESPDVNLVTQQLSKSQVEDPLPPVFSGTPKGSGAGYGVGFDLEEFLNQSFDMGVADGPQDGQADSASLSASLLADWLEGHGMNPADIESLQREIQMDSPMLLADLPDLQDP
NAD(+) hydrolase SARM1 (Homo sapiens), sequence (Q6SZW1 whole entry, looked up, the tested form may be a part): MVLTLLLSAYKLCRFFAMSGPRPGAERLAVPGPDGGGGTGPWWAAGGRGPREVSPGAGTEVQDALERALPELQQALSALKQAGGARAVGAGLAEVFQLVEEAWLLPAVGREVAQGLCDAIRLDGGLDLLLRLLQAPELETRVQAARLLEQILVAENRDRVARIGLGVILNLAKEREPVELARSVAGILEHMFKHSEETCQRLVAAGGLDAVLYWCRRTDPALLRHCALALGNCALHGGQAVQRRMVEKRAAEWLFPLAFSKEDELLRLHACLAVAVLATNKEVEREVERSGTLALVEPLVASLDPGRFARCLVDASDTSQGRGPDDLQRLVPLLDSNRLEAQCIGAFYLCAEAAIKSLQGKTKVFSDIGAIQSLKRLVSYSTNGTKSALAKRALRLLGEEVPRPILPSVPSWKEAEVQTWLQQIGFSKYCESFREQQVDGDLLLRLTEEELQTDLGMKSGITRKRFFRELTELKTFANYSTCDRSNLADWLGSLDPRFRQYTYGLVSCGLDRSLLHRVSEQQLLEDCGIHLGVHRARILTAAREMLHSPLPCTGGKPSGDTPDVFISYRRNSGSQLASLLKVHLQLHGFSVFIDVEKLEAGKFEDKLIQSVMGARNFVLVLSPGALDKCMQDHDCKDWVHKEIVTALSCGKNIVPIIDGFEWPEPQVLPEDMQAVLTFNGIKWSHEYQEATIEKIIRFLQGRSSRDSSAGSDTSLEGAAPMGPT

Turning to `CNC(C)[C@H](O)c1ccccc1` (stereo partly drawn), in test [1], the remaining NAD was 10 nM (inactive). In addition, the luciferase signal in test [2] is 52 AU (inactive).
`C#CC1(O)CCC2C3CCC4=CC(=O)CCC4(C)C3CCC21C` (stereo not drawn): in [3], the inhibition was determined as 4.95%. This molecule yielded a score in test [4] of 0.22. The rescue above control in [5] came to 3.19. Besides, in test [6], the cytochrome c release ratio was 0.95. The inhibition of aggregation in [7] was 63.6%. For the same molecule, the glutamate uptake change in [8] came to 12.9%. This molecule also gave an inclusion score in [9] of 2. The molecule further yielded an aggregation suppression score in [10] of 1.19. Also, the call in test [11] was inactive.
For the molecule `C=C1CC2C(CC[C@]3(C)C(=O)CCC23)[C@@]2(C)C=CC(=O)C=C12` (stereo partly drawn), the z-score in test [12] is -1.42 (inactive).
Consider `C[C@@H]1O[C@@H](O[C@H]2C[C@@H](O)[C@]3(CO)C4C(CC[C@]3(O)C2)[C@@]2(O)CC[C@H](C3=CC(=O)OC3)[C@@]2(C)C[C@H]4O)[C@H](O)[C@H](O)[C@H]1O` (stereo partly drawn), for which the inhibition in test [3] stood at 78.5%. This molecule also had a score in test [4] of 1.02. The rescue above control in test [5] stood at 3.58. Also, the cytochrome c release ratio in [6] was determined as 1.01. For the same molecule, the inhibition of aggregation in test [7] stood at 75%. The glutamate uptake change in test [8] is -21.6%. Besides, in test [9], the inclusion score turned out to be 2. The molecule further displayed an aggregation suppression score in test [10] of 1.24.
For the molecule `CC(=O)O[C@H]1C[C@@H](OC(C)=O)C(C)(C)C2C[C@@H](OC(C)=O)[C@]3(C)C(CC[C@@]4(C)[C@H](c5ccoc5)C(=O)[C@H]5O[C@]543)[C@]21C` (stereo partly drawn), in test [2], the luciferase signal was 132 AU (active).
For the molecule `C[N+](C)(C)CC(=O)[O-]`, in test [3], the inhibition came to 4.44%. Also, in test [4], the score was determined as 1.09. In addition, in [5], the rescue above control came to 5.21. In [6], the cytochrome c release ratio turned out to be 1.34. Moreover, the inhibition of aggregation in test [7] turned out to be 61.8%. In [8], the glutamate uptake change came to 21.6%. Besides, the inclusion score in [9] was determined as 2. In test [10], this molecule registered an aggregation suppression score of 0.998.
For the molecule `CC1=CC(=O)c2c(O)cccc2C1=O`, in [2], the luciferase signal was 276 AU (active).
Consider `C[C@H]1C[C@@H](O)[C@]2(O)[C@@]13CC(=O)OC[C@@]2(C)[C@](C)(O)C(=O)C3`, for which the luciferase signal in test [2] is 188 AU (inactive).
For the molecule `CCC(=O)O[C@H]1CCC2C3CCC4=CC(=O)CC[C@]4(C)C3CC[C@@]21C` (stereo partly drawn), the inhibition in test [3] is 28.2%. The molecule further returned a score in [4] of 0.18. This molecule also had a rescue above control in [5] of -2.54. Moreover, the cytochrome c release ratio in test [6] amounted to 0.85. In addition, in [7], the inhibition of aggregation worked out at 35.3%. The glutamate uptake change in test [8] was determined as 14.3%. The molecule further registered an aggregation suppression score in test [10] of 0.523.
With `C=CCN1CC[C@]23c4c5ccc(O)c4OC2C(=O)CC[C@@]3(O)[C@H]1C5` (stereo partly drawn), the inhibition in test [3] was -6.59%. For the same molecule, the score in test [4] came out at 1.27. This molecule yielded a rescue above control in [5] of -8.32. In [6], the cytochrome c release ratio came out at 1.12. Besides, in test [7], the inhibition of aggregation amounted to 68.2%. Also, the glutamate uptake change in [8] was -6.41%. The molecule further returned an inclusion score in test [9] of 2. The same molecule registered an aggregation suppression score in test [10] of 1.13.
For `C=C[C@H]1CN2CC[C@H]1C[C@@H]2[C@@H](OC(=O)OCC)c1ccnc2ccc(OC)cc12`, the inhibition in [3] came to 11.7%. Further, the score in test [4] came out at 1.24. In addition, the rescue above control in test [5] is 17. The cytochrome c release ratio in test [6] is 1.43. Further, the inhibition of aggregation in test [7] worked out at 70.5%. Moreover, the glutamate uptake change in test [8] amounted to 9.82%. The aggregation suppression score in [10] turned out to be 1.15.
Take `C[C@]12CCC(=O)C=C1C=CC1C2CC[C@@]2(C)C1CC[C@@]2(O)CCC(=O)O` (stereo partly drawn): the remaining NAD in test [1] was 10 nM (inactive). In addition, the luciferase signal in test [2] is 60 AU (inactive).
For `Nc1ncn[nH]1`, the luciferase signal in [2] was 24 AU (inactive).
The same measure, in the same setting: then `COC(C)(C)CCC[C@H](C)C/C=C/C(C)=C/C(=O)OC(C)C`, with 72 AU (inactive).
As to `N#CC(O[C@@H]1O[C@H](CO[C@@H]2O[C@H](CO)[C@@H](O)[C@H](O)[C@H]2O)[C@@H](O)[C@H](O)[C@H]1O)c1ccccc1` (stereo partly drawn), in test [3], the inhibition turned out to be 3.65%. This molecule displayed a score in test [4] of 1.42. The molecule also returned a rescue above control in test [5] of -2.1. Moreover, in test [6], the cytochrome c release ratio worked out at 1.2. Further, in test [7], the inhibition of aggregation stood at 36.6%. Moreover, the glutamate uptake change in [8] stood at 14%. In test [9], this molecule gave an inclusion score of 2. In addition, the aggregation suppression score in test [10] was found to be 1.51.
On to `O=C1CC[C@@]2(O)[C@H]3Cc4ccc(O)c5c4C2(CCN3CC2CC2)[C@H]1O5`, for which the inhibition in test [3] was -9.29%. Besides, in test [4], the score came out at 1.49. In addition, in test [5], the rescue above control was -6.2. Also, in [6], the cytochrome c release ratio is 1.27. Moreover, the inhibition of aggregation in [7] turned out to be 61.5%. In addition, in test [8], the glutamate uptake change is 10.7%. In [9], this molecule displayed an inclusion score of 2. The molecule also displayed an aggregation suppression score in [10] of 1.53.
As for `C=C[C@H]1CN2CC[C@H]1C[C@@H]2[C@H](O)c1ccnc2ccccc12`, in test [3], the inhibition was found to be 15.4%. The same molecule returned a score in test [4] of 1.55. The molecule also showed a rescue above control in test [5] of 3.43. Moreover, in test [6], the cytochrome c release ratio was found to be 0.96. Moreover, in test [7], the inhibition of aggregation is -10.6%. Moreover, the glutamate uptake change in test [8] was 4.38%. The molecule further showed an inclusion score in test [9] of 2. In [10], this molecule came in with an aggregation suppression score of 1.26.
Regarding `O=c1c(O)c(-c2ccc(O)c(O)c2)oc2c(O)c(O)cc(O)c12`, the luciferase signal in [2] is 48 AU (inactive).
Same read-out and setting: then `C=C(C)C1Cc2c(ccc3c(=O)c4c(oc23)COc2cc(OC)c(OC)cc2-4)O1` (stereo not drawn), with 56 AU (inactive).
The same measure, in the same setting: then `CC1(C)C2CC(=O)[C@]3(C)C(CC[C@@]4(C)[C@H](c5ccoc5)OC(=O)[C@H]5O[C@]543)[C@@]2(C)C(=O)C[C@H]1O` (stereo partly drawn), with 36 AU (inactive).
Take `NC1C[C@H]1c1ccccc1` (stereo partly drawn): the inhibition in test [3] is -1.78%. For the same molecule, the score in test [4] was 0.95. This molecule also came in with a rescue above control in [5] of 2.94. Also, in [6], the cytochrome c release ratio amounted to 0.57. The inhibition of aggregation in test [7] was -4.08%. Also, the glutamate uptake change in test [8] came to 0.89%. The molecule also came in with an inclusion score in test [9] of 2. For the same molecule, the aggregation suppression score in test [10] amounted to 1.29.
On to `CCN1C[C@@]2(COC)C3[C@@H](OC)[C@H]4[C@@H]1[C@]3(C(OC)C[C@H]2O)C1C[C@@]2(O)[C@H](OC(=O)c3ccccc3)C1[C@]4(OC(C)=O)[C@@H](O)[C@@H]2OC` (stereo partly drawn), for which, in test [3], the inhibition is -1.76%. Also, in test [4], the score amounted to 0.9. This molecule registered a rescue above control in test [5] of -1.73. The cytochrome c release ratio in test [6] turned out to be 0.91. Besides, the inhibition of aggregation in test [7] was 65.4%. Also, the glutamate uptake change in test [8] is 9.78%. Besides, the inclusion score in test [9] stood at 2. The molecule further yielded an aggregation suppression score in test [10] of 1.1.
With `CC1[C@H](C)OC(=O)CC(O)CC(O)CC(O)CCC(O)C(O)C[C@]2(O)CC(O)C(C(=O)O)C(CC(OC3O[C@H](C)[C@@H](O)[C@H](N)[C@@H]3O)/C=C/C=C/C=C/C=C/CC/C=C/C=C/[C@H](C)[C@H]1O)O2` (stereo partly drawn), in test [3], the inhibition was 3.51%. In addition, in test [4], the score is -0.11. Moreover, the rescue above control in test [5] worked out at 3.77. Further, in test [6], the cytochrome c release ratio worked out at 0.93. In addition, the inhibition of aggregation in test [7] is 30.3%. Besides, in test [8], the glutamate uptake change was found to be 9.44%. The molecule also showed an inclusion score in test [9] of 2. Besides, the aggregation suppression score in test [10] is 0.00787.

Broadly, the inhibition is the change of the read-out against control, counted positive when it falls.
